For nine compounds, outcome and AC50 results are on record in PubChem BioAssay (EPA / NIEHS).

Inconclusive results are not listed. Activity calls are given as the source filed them. Rule for the calls, unless noted: active = hit-call score of the fitted dose curve at least 0.9, where 1 is the maximum; inactive = score below 0.9.

Experiment [1] can be described thus: CCTE_Harrill_HTTr_Viability_PRF_DMEM_6hr: (Pilot) CCTE's 6-hour Cell Viability Assessment for the High-Throughput Transcriptomics (HTTr) Platform, in MCF-7 cells cultured phenol red-free DMEM + 10% charcoal-stripped fetal bovine serum, Harrill Lab (AID 2283976). In outline: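 Membrane integrity by high-content imaging of propidium iodide uptake, six hours after dosing with eight concentrations. Cells: MCF-7 grown in phenol red-free DMEM plus 10% charcoal-stripped serum; DMSO serves as baseline for bidirectional fits.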

Experiment [2] can be described thus: CCTE_Harrill_HTTr_Viability_PRF_DMEM_12hr: (Pilot) CCTE's 12-hour Cell Viability Assessment for the High-Throughput Transcriptomics (HTTr) Platform, in MCF-7 cells cultured in phenol red-free DMEM + 10% charcoal-stripped fetal bovine serum, Harrill Lab (AID 2283977). In outline:
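Membrane integrity was scored via propidium iodide dye exclusion imaging, fitted in both directions relative to DMSO. Compounds ran as eight-point dilutions for 12 hours on MCF-7 grown in phenol red-free DMEM plus 10% charcoal-stripped serum.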

Experiment [3] is described as follows: CCTE_Harrill_HTTr_Viability_PRF_DMEM_24hr: (Pilot) CCTE's 24-hour Cell Viability Assessment for the High-Throughput Transcriptomics (HTTr) Platform, in MCF-7 cells cultured in phenol red-free DMEM + 10% charcoal-stripped fetal bovine serum, Harrill Lab (AID 2283980). In outline:
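Propidium iodide exclusion imaged at 24 h after dosing scores viability; cells were MCF-7 grown in phenol red-free DMEM plus 10% charcoal-stripped serum, tested in eight concentrations, fitted in both directions against DMSO.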

Experiment [4] in a line: CCTE_Harrill_HTTr_Apoptosis_DMEM_6hr: (Pilot) CCTE's 6-hour Apoptosis Assessment for the High-Throughput Transcriptomics (HTTr) Platform, in MCF-7 cells cultured in DMEM + 10% fetal bovine serum, Harrill Lab (AID 2283981). The method in brief: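 MCF-7 cells grown in DMEM + 10% FBS were exposed for 6 hours to an eight-point dilution series. CellEvent Caspase 3/7 Green signal was imaged; activity fitted bidirectionally against DMSO.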

Experiment [5] can be described thus: CCTE_Harrill_HTTr_Apoptosis_DMEM_12hr: (Pilot) CCTE's 12-hour Apoptosis Assessment for the High-Throughput Transcriptomics (HTTr) Platform, in MCF-7 cells cultured in DMEM + 10% fetal bovine serum, Harrill Lab (AID 2283982). In outline:
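Caspase-3/7 activity was measured by high-content imaging (CellEvent Caspase 3/7 Green) after a 12-hour exposure of MCF-7 cells grown in DMEM with 10% FBS. Eight-point concentration series, fitted bidirectionally against vehicle.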

Experiment [6] in a line: CCTE_Harrill_HTTr_Apoptosis_DMEM_24hr: (Pilot) CCTE's 24-hour Apoptosis Assessment for the High-Throughput Transcriptomics (HTTr) Platform, in MCF-7 cells cultured in DMEM + 10% fetal bovine serum, Harrill Lab (AID 2283983). In outline: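 Caspase-3/7 activity read by high-content imaging (CellEvent Green reagent) 24 h after dosing. MCF-7 cells grown in DMEM with 10% FBS received an eight-point concentration series; fits were bidirectional versus DMSO.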

Experiment [7] can be described thus: CCTE_Harrill_HTTr_Apoptosis_PRF_DMEM_6hr: (Pilot) CCTE's 6-hour Apoptosis Assessment for the High-Throughput Transcriptomics (HTTr) Platform, in MCF-7 cells cultured phenol red-free DMEM + 10% charcoal-stripped fetal bovine serum, Harrill Lab (AID 2283984). In outline: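 Caspase-3/7 activity (CellEvent Green) read by high-content imaging 6 h after dosing, eight concentrations. Cells: MCF-7, phenol red-free DMEM with 10% charcoal-stripped serum. Curves fit both directions against DMSO.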

The nature of experiment [8]: CCTE_Harrill_HTTr_Apoptosis_PRF_DMEM_12hr: (Pilot) CCTE's 12-hour Apoptosis Assessment for the High-Throughput Transcriptomics (HTTr) Platform, in MCF-7 cells cultured in phenol red-free DMEM + 10% charcoal-stripped fetal bovine serum, Harrill Lab (AID 2283985). The method in brief:
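Caspase-3/7 activity by CellEvent Green high content imaging after 12 h compound exposure (eight concentrations) in MCF-7 grown in phenol red-free DMEM plus 10% charcoal-stripped serum; DMSO as baseline.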

Experiment [9] in a line: CCTE_Harrill_HTTr_Apoptosis_PRF_DMEM_24hr: (Pilot) CCTE's 24-hour Apoptosis Assessment for the High-Throughput Transcriptomics (HTTr) Platform, in MCF-7 cells cultured in phenol red-free DMEM + 10% charcoal-stripped fetal bovine serum, Harrill Lab (AID 2283986). The method in brief:
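Eight concentrations tested for 24 h on MCF-7 grown in charcoal-stripped serum, phenol red-free DMEM. High content imaging of CellEvent Caspase 3/7 Green signal gives apoptosis read-out, fitted both ways relative to DMSO.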

Experiment [10] is described as follows: CCTE_Simmons_MITO_basal_resp_rate: CCTE's HepG2 Seahorse XF Respirometric Screening Assay at Basal Respiratory State, Simmons Lab (AID 2284001). The note with it: actives raise or lower the signal. The method in brief:
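Readout is oxygen consumption rate after test compound injection, measured by Seahorse XF in HepG2 cells. Seven concentrations from 125 nM up to 100 uM final are tested, and activity in either direction is fitted against DMSO.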

The nature of experiment [11]: CCTE_Simmons_MITO_inhib_resp_rate: CCTE's HepG2 Seahorse XF Respirometric Screening Assay at Inhibited Respiratory State [full ETC block], Simmons Lab (AID 2284006). As to conditions: actives raise or lower the signal. The method in brief:
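OCR read-out in the inhibited phase following rotenone/antimycin A, after compound and FCCP injections, in HepG2 cells. Seven concentrations (125 nM to 100 uM final), three biological replicates, 6-min cycles over 72 min; DMSO baseline.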

Experiment [12] in a line: CCTE_Simmons_MITO_viability: CellTiter-Glo Viability Assessment for CCTE's HepG2 Seahorse XF Respirometric Screening Assay [post-hoc], Simmons Lab (AID 2284007; active = hit-call score of the fitted dose curve at least 0.9, where 1 is the maximum;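 for AC50: cells exposed to chemical for 90 min before the ATP read; actives lower ATP signal relative to DMSO baseline meaning reduced viability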). In outline: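 Luciferase-coupled ATP luminescence, single endpoint. HepG2, post-respirometry. Compound 125 nM–100 uM final, 7 conc., 90 min. n=3 biological, technical singles. DMSO vehicle/baseline; dichlone 10 nM–100 uM, 8 conc., as positive control.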

The nature of experiment [13]: TOX21_TR_RXR_BLA_Antagonist_Followup_viability: Viability Assessment in the Tox21 Thyroid Hormone Receptor beta Retinoid X Receptor alpha (RXRa) Antagonism Beta-lactamase (BLA) Follow-Up Assay (AID 2283979; active = hit-call score of the fitted dose curve at least 0.9, where 1 is the maximum). In outline:
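RXRa-UAS-bla HEK293T cells seeded 2,500/well in phenol red-free DMEM with 2% charcoal-stripped FBS, attached 5 h, then exposed to compounds at 11 concentrations in triplicate for 16 h at 37C/5% CO2. Viability read by CellTiter-Glo ATP luminescence; bidirectional fit versus DMSO.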

For experiment [14], the target named is Nucleoli Translocation, AR (gene 367) (UniProt P10275). In words: UPITT_HCI_U2OS_AR_TIF2_Nucleoli_Antagonist: University of Pittsburgh U2OS Androgen Receptor-Transcriptional Intermediary Factor 2 (AR-TIF2) Antagonism High Content Imaging Assay for Nucleoli Translocation (AID 2283997; active = hit-call score of the fitted dose curve at least 0.9, where 1 is the maximum). In outline:
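An antagonist-mode imaging screen: engineered U2OS (AR-RFP, TIF2-GFP) exposed to 20 uM compound, 0.2% DMSO. Activity reflects nucleolar red fluorescence change relative to DHT baseline.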

For experiment [15] the target is unchanged. In words: UPITT_HCI_U2OS_AR_TIF2_Nucleoli_Agonist: University of Pittsburgh U2OS Androgen Receptor-Transcriptional Intermediary Factor 2 (AR-TIF2) Agonism High Content Imaging Assay for Nucleoli Translocation (AID 2283998; active = hit-call score of the fitted dose curve at least 0.9, where 1 is the maximum). The method in brief:
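U2OS cells expressing RFP-tagged human AR and GFP-tagged TIF2; red fluorescence in nucleoli quantified by high-content imaging. Primary screen at 20 uM final (0.2% DMSO); concentration-response 0.195–50 uM (0.5% DMSO), fitted upward versus DMSO.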

Experiment [16] concerns the target Ratio of Nucleoli Translocation and Cytoplasm, AR (gene 367) (UniProt P10275). In words: UPITT_HCI_U2OS_AR_TIF2_Nucleoli_Cytoplasm_Ratio_Antagonist: University of Pittsburgh U2OS Androgen Receptor-Transcriptional Intermediary Factor 2 (AR-TIF2) Antagonism High Content Imaging Assay for Ratio of Nucleoli Translocation and Cytoplasm (AID 2283999; active = hit-call score of the fitted dose curve at least 0.9, where 1 is the maximum;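 note: antagonists lower the DHT-driven ratio of nucleolar to cytoplasmic red signal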). In outline: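 Read-out is the ratio of nucleolar to cytoplasmic AR-RFP fluorescence, imaged by high-content microscopy in U2OS cells coexpressing TIF2-GFP. Single-point 20 uM screen, triplicate confirmation, then 0.195–50 uM dose response; activity referenced to DHT baseline.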

For experiment [17] the target is unchanged. In words: UPITT_HCI_U2OS_AR_TIF2_Nucleoli_Cytoplasm_Ratio_Agonist: University of Pittsburgh U2OS Androgen Receptor-Transcriptional Intermediary Factor 2 (AR-TIF2) Agonism High Content Imaging Assay for Ratio of Nucleoli Translocation and Cytoplasm (AID 2284000; active = hit-call score of the fitted dose curve at least 0.9, where 1 is the maximum;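 note: hits raise the red nucleolar to cytoplasm ratio above vehicle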). The method in brief:
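Primary screen at 20 uM final (0.2% DMSO), then triplicate confirmation and dose-response from 0.195 to 50 uM final (0.5% DMSO). Cells: U2OS with AR-RFP and TIF2-GFP. Endpoint is the nucleoli/cytoplasm red-fluorescence ratio, gain-of-signal vs DMSO.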

The nature of experiment [18]: CCTE_Shafer_MEA_acute_spike_number: CCTE's Neural Acute Assay for Total Number of Spikes, Shafer Lab (AID 2284008).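 For AC50: curve fitted for decrease in spike count so AC50 reflects inhibitors.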 In outline: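 Rat primary cortical neurons on 48-well MEA plates, DIV 13 or 15, at 37 C. 40 min baseline then 40 min with compound (0.03-40 uM); spikes detected at 8x rms noise, expressed as percent change from baseline.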
A short description of experiment [19]: CCTE_Shafer_MEA_acute_firing_rate_mean: CCTE's Neural Acute Assay for Mean Firing Rate, Shafer Lab (AID 2284009).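 Note: analyzed for loss of signal so actives lower firing rate relative to DMSO.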 The method in brief: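 Spontaneous spiking of primary rat cortical networks, DIV 13/15, 37 C. Compound 0.03-40 uM, n ≥3 wells; 40 min baseline vs 40 min treated. Endpoint fitted in loss-of-signal direction against DMSO.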
The next experiment has as its system DIO1 (gene 1733). In words: CCTE_GLTED_hDIO1: CCTE's human Deiodinase 1 (DIO1) Inhibition Assay, Great Lakes Toxicology and Ecology Division (GLTED) Lab (AID 2283987; active = hit-call score of the fitted dose curve at least 0.9, where 1 is the maximum;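 note: isolated human DIO1 enzyme in a cell-free setup rather than cells; enzyme activity read as free iodide liberated from substrate via Sandell-Kolthoff colorimetry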). In outline: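 Cell-free human DIO1 enzyme incubated 3 h with test chemical; iodide freed from substrate then measured by Sandell-Kolthoff absorbance. Run in triplicate; loss of signal relative to DMSO taken as inhibition.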

Sequence of Ratio of Nucleoli Translocation and Cytoplasm, AR (gene 367) (P10275 whole entry, looked up): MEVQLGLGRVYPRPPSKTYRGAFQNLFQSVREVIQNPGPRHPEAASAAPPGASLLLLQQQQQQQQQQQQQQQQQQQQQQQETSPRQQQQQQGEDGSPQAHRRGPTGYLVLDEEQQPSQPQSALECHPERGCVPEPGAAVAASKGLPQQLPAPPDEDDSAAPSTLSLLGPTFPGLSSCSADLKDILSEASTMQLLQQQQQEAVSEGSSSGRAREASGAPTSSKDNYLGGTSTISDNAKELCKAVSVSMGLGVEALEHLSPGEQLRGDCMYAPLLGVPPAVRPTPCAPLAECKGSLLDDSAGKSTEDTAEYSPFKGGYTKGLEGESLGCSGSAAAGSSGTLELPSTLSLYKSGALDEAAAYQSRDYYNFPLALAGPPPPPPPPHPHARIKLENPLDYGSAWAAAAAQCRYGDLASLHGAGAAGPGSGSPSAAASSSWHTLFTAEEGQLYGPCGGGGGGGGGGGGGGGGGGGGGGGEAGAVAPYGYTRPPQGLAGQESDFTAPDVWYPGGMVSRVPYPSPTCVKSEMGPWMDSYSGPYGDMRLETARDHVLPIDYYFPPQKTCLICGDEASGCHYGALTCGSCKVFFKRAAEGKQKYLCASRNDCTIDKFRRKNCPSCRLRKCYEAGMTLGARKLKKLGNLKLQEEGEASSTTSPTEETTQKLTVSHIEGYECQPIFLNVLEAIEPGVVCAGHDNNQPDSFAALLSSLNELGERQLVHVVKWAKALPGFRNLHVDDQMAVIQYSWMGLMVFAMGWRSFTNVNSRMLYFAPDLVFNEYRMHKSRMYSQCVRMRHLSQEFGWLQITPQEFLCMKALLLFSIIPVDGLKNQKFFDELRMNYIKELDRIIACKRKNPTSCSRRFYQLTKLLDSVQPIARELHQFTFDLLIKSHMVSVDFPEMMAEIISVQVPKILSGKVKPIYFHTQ
Sequence of Nucleoli Translocation, AR (gene 367) (P10275 whole entry, looked up): as above

With `CC(C1CC1)C(O)(Cn1cncn1)c1ccc(Cl)cc1` (stereo not drawn), the result in experiment [1], in experiment [2], in experiment [3], in [4], in experiment [5] and in experiment [6] was inactive. In addition, the outcome in experiment [7], in [8], in [9], in experiment [11] and in [12] was inactive. Moreover, in experiment [10], the AC50 (in general, the concentration giving half of the maximal activity seen) was 35.3 µM (active).
Regarding `C=C(C)[C@H]1Cc2c(ccc3c2O[C@@H]2COc4cc(OC)c(OC)cc4[C@@H]2C3=O)O1`, the result in experiment [1], in experiment [2], in experiment [13], in experiment [4], in [5] and in experiment [6] was inactive. Further, the outcome in experiment [7], in [8], in [9], in experiment [15], in [16] and in experiment [17] was inactive. For the same compound, the AC50 is 0.0246 µM (active) in experiment [3]; 50 µM (active) in experiment [14]; 0.108 µM (active) in [10]; 0.0842 µM (active) in experiment [11]; 13.3 µM (active) in experiment [12]; 2.81 µM (active) in [18]. In addition, the AC50 in experiment [19] is 2.85 µM (active).
In the case of `CC(C)=CC1C(C(=O)OCN2C(=O)C3=C(CCCC3)C2=O)C1(C)C` (stereo not drawn), the outcome in experiment [14], in experiment [15], in experiment [16], in [11], in experiment [12] and in [18] was inactive. For the same compound, in experiment [19], the compound was called inactive. The AC50 in [10] was 42.5 µM (active).
For the compound `O=[N+]([O-])c1cc(C(F)(F)F)c(Cl)c([N+](=O)[O-])c1Nc1ncc(C(F)(F)F)cc1Cl`, the AC50 in the experiment with DIO1 (gene 1733) was 19.4 µM (active); in [10], 14.2 µM (active); in experiment [18], 0.351 µM (active); in experiment [19], 0.35 µM (active). The outcome in experiment [11] and in [12] was inactive.
With `Cc1nn(-c2cc(NS(C)(=O)=O)c(Cl)cc2Cl)c(=O)n1C(F)F`, the call in experiment [14], in [15], in [16] and in experiment [17] was inactive.
`CCc1cccc(C)c1N(C(=O)CCl)C(C)COC` (stereo not drawn): the AC50 in the experiment on DIO1 (gene 1733) was 64.2 µM (active); in experiment [10], 23.7 µM (active); in experiment [18] it was 27 µM (active); in experiment [19] it was 27 µM (active). For the same compound, the result in experiment [11] and in [12] was inactive.
For `Nc1c(Cl)cc([N+](=O)[O-])cc1Cl`, the AC50 in [14] is 41.7 µM (active). The compound was classed as inactive in [15], in [16], in experiment [17], in experiment [18] and in experiment [19].
Regarding `COc1ccc(C(=CC(=O)N2CCOCC2)c2ccc(Cl)cc2)cc1OC`, the AC50 in experiment [14] was 3.21 µM (active); in experiment [16], 2.52 µM (active). Further, the result in experiment [15] and in [17] was inactive.
With `CCOC(=O)CC(SP(=O)(OC)OC)C(=O)OCC` (stereo not drawn), the outcome (in the experiment on DIO1 (gene 1733); in experiment [18]; in [19]) was inactive.
